Inconclusive results are not listed. Calls of active or inactive are those of the source. Unless noted, the call rests on the fitted dose curve.

Drawing on PubChem BioAssay (Tox21), this text covers Potency for 13 compounds.

A short description of experiment [1]: Nuclear factor erythroid 2-related factor 2/antioxidant responsive element (Nrf2/ARE) small molecule agonists: qHTS cell viability counter screen in human keratinocytes (AID 1919968; active means well fitted curve in the direction sought with a large enough effect in the repeat runs; an effect the other way counts as inactive or inconclusive; further: nearly all actives have a fitted effect of over 55% in size; further: potency means the concentration at half of the fitted maximal effect). The essentials: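 Cytotoxicity was multiplexed with the Nrf2/ARE luciferase assay in the same wells. Stably transfected HaCaT keratinocytes were treated with test compounds for 23 h at 37 C. Cell viability was then measured by CellTiter-Fluor fluorescence.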
A general note: qHTS replaces the single test concentration by a dilution series.

The target in experiment [2] is Gonadotropin-releasing hormone receptor (Homo sapiens) (UniProt P30968). Description: Human gonadotropin-releasing hormone receptor (GnRHR) small molecule agonists, calcium flux assay in GnRHR-HEK293 cells (AID 1920063). Further: nearly all actives have a fitted effect of over 35% in size. In a few lines:
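Agonist activity was measured as intracellular calcium flux in HEK293 cells engineered to stably express human GnRHR. After dye loading for 1 hour at 37 C, compounds in DMSO were added and fluorescence was followed for 3 minutes.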
In general terms: Calcium flux is commonly read through the fluorescence of an indicator in the cells.

Experiment [3] is described as follows: G protein-coupled receptor (GPCR) small molecule agonists, calcium flux assay: HEK293 wild type cell line counter screen (AID 1920065). In a few lines:
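Seed cells, incubate 18 h (37 C, 5% CO2); add calcium dye, 1 h at 37 C; pin-transfer compounds, ATP control or DMSO; read fluorescence 480/540 nm each second for 3 min.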

Experiment [4] concerns the target 5-hydroxytryptamine receptor 2A (Homo sapiens) (UniProt P28223). Description: 5-hydroxytryptamine receptor 2A (HTR2A) small molecule antagonists, cell-based qHTS assay (AID 1963586). Further: nearly all actives have a fitted effect of over 45% in size. In a few lines:
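CHO cells stably expressing human HTR2A were plated for 18 h at 37 C, then loaded with calcium dye for 1 h. Compounds were preincubated 5 min at room temperature before DOI (4 nM solution) was added. Kinetic fluorescence was read for 3 min.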

Experiment [5] addresses Muscarinic acetylcholine receptor M1 (Homo sapiens) (UniProt P11229). Description: Cholinergic receptor muscarinic 1 (CHRM1) small molecule antagonists, cell-based qHTS assay (AID 1963588). Further: nearly all actives have a fitted effect of over 40% in size. In a few lines:
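Compounds were tested at 15 concentrations in three independent runs. Dye-loaded CHRM1-CHO cells were exposed 5 min at room temperature before stimulation by acetylcholine added at 50nM. Intracellular calcium was read kinetically on FDSS for 3 min.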

Experiment [6] can be described thus: cAMP Responsive Elements (CRE) small molecule agonists, cell-based qHTS assay (AID 1963590). The essentials:
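Cells carrying a CRE-driven beta-lactamase reporter (HEK 293T) are seeded, incubated overnight (18 h), and treated with test compounds for 3 h at 37 C; reporter activity is then detected with a FRET substrate after 2 h at room temperature.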

A short description of experiment [7]: cAMP Responsive Elements (CRE) small molecule antagonists, cell-based qHTS assay (AID 1963591; active means well fitted inhibition curve with a large enough effect in the signal ratio in the repeat runs, not every such curve was filed as active; the % refers to the signal ratio). The essentials:
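Cells (CRE-bla HEK 293T, DMEM with 10% dialyzed FBS and 25 mM HEPES) are seeded and incubated 18 h. Compounds are added with NKH477 agonist at 0.25 uM final for 3 h, then FRET substrate for 2 h.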

Experiment [8] addresses Beta-2 adrenergic receptor (Homo sapiens) (UniProt P07550). Description: Adrenergic beta2 receptor (ADRB2) small molecule antagonists, cell-based qHTS assay (AID 1963592). Further: series mostly up to about 92 µM; nearly all actives have a fitted effect of over 50% in size. In a few lines: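 Assay format: CHO-ADRB2 cells, 18-20hr seeding at 37C/5% CO2, then compound plus 1nM isoproterenol agonist mix for 0.5hr RT. Homogeneous time-resolved fluorescence cAMP detection after 1hr, expressed as 665/615 nm ratio.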

For experiment [9], the target named is D(2) dopamine receptor (Homo sapiens) (UniProt P14416). Briefly: Dopamine D2 receptor (DRD2) small molecule agonists, cell-based qHTS assay (AID 1963594). Further: nearly all actives have a fitted effect of over 35% in size. The essentials:
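HEK293 cells stably expressing human DRD2, pre-treated with PDE inhibitor Ro20-1724 (0.1 mM final) and compound 10 min at room temperature, then stimulated with NKH477 (200nM […]) for 30 min. cAMP read by HTRF (665/620 nm).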

Experiment [10] in a line: p53 small molecule agonists, cell-based qHTS assay with human liver microsomes (AID 1963577). In a few lines:
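Fluorescence of the beta-lactamase reporter in p53RE-bla cells, detected with LiveBLAzer substrate (2 h, room temperature, dark), served as the read-out after 16 h compound exposure at 37 C with human liver microsomes and NADPH, each 0.5 mg/mL final.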

A short description of experiment [11]: p53 small molecule agonists, cell-based qHTS assay with human liver microsomes: qHTS cell viability counter screen (AID 1963579). Further: nearly all actives have a fitted effect of over 45% in size. Further: potency means the concentration at half of the fitted maximal effect. The essentials: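 Cytotoxicity counter screen: p53RE-bla, 4,000 cells/well; 5 h settle, 37 C/5% CO2; cpd + HLM 0.5 mg/mL + NADPH 0.5 mg/mL (final); 16 h, 37 C; CellTiter-Glo, 30 min RT, luminescence.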
A short description of experiment [12]: p53 small molecule agonists, cell-based qHTS assay with rat liver microsomes: qHTS cell viability counter screen (AID 1963580). Further: nearly all actives have a fitted effect of over 45% in size. Further: potency means the concentration at half of the fitted maximal effect. The essentials:
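Cytotoxicity counter screen: intracellular ATP measured by CellTiter-Glo luminescence in the same wells as the beta-lactamase reporter read, on HCT-116 p53RE-bla cells exposed 16 h at 37 C to compounds with rat liver microsomes and NADPH, each 0.5 mg/mL final.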

A short description of experiment [13]: p53 small molecule agonists, cell-based qHTS assay (AID 1963582; active means well fitted activation curve with a large enough effect in the signal ratio in the repeat runs, not every such curve was filed as active; the % refers to the signal ratio; further: potency means the concentration at half of the fitted maximal effect). In a few lines:
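Cells carrying a p53-responsive bla reporter are treated with test compounds for 16 h at 37 C; beta-lactamase activity is then detected with LiveBLAzer B/G FRET substrate after 2 h at room temperature.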

For experiment [14], the target named is 5-hydroxytryptamine receptor 2A (Homo sapiens) (UniProt P28223). Briefly: 5-hydroxytryptamine receptor 2A (HTR2A) small molecule agonists, cell-based qHTS assay (AID 1963587). Further: nearly all actives have a fitted effect of over 30% in size. The essentials: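 CHO cells stably expressing human HTR2A, plated 18 h, loaded with calcium dye 1 h at 37 C. Agonist mode: compounds added and intracellular calcium fluorescence recorded kinetically for 2 min at 1 sec intervals.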
5-hydroxytryptamine receptor 2A (Homo sapiens), sequence (P28223 whole entry, looked up): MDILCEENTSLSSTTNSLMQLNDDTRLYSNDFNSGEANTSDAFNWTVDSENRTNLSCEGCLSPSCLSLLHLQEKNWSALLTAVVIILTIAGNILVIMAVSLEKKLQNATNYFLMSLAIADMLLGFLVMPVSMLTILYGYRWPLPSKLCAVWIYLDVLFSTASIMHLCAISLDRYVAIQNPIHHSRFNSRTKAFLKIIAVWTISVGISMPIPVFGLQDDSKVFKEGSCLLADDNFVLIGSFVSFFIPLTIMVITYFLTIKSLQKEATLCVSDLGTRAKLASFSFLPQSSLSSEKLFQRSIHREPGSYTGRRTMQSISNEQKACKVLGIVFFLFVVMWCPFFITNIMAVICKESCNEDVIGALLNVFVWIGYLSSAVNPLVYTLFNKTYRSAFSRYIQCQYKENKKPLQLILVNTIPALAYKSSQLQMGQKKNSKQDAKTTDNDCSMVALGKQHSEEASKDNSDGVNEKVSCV

In experiment [15] the target is Muscarinic acetylcholine receptor M1 (Homo sapiens) (UniProt P11229). Description: Cholinergic receptor muscarinic 1 (CHRM1) small molecule agonists, cell-based qHTS assay (AID 1963589). Further: nearly all actives have a fitted effect of over 35% in size. In a few lines:
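Cells were plated and incubated 18 h at 37 C/5% CO2, loaded with calcium dye for 1 h at 37 C, then treated with compounds in DMSO. Fluorescence was recorded kinetically at 1 sec intervals.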

The target of experiment [16] is Beta-2 adrenergic receptor (Homo sapiens) (UniProt P07550). Description: Adrenergic beta2 receptor (ADRB2) small molecule agonists, cell-based qHTS assay (AID 1963593).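 Further: CHO cells stably overexpressing human ADRB2.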 The essentials: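 CHO cells stably over-expressing ADRB2 were plated overnight at 37C, then dosed with compounds plus a stimulation mix containing 100uM IBMX and 25uM Ro-20-1724 for 0.5hr at room temperature. cAMP was measured by HTRF competition, 1hr.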
Beta-2 adrenergic receptor (Homo sapiens), sequence (P07550 whole entry, looked up): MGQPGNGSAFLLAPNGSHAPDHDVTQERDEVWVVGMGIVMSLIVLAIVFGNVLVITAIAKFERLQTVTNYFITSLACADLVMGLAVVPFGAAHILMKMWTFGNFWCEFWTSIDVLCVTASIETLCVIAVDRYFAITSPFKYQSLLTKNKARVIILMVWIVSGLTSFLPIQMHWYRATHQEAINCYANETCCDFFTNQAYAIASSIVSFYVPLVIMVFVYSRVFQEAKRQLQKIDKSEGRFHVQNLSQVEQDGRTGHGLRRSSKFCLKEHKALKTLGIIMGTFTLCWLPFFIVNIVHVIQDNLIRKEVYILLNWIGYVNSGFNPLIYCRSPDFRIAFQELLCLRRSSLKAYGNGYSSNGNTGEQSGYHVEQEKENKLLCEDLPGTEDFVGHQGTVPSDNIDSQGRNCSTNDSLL

Experiment [17] addresses D(2) dopamine receptor (Homo sapiens) (UniProt P14416). Description: Dopamine D2 receptor (DRD2) small molecule antagonists, cell-based qHTS assay (AID 1963595; active means well fitted inhibition curve with a large enough effect in the signal ratio in the repeat runs, with a control signal flat; the % refers to the signal ratio). In a few lines:
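DRD2-HEK293; 0.1 mM Ro20-1724; cpd 10 min RT; NKH477 200 nM + quinpirole 12 nM, 30 min RT; HTRF cAMP (cAMP-d2/anti-cAMP cryptate), 665/620 nm ratio after 1 h.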

Experiment [18] can be described thus: p53 small molecule agonists, cell-based qHTS assay with rat liver microsomes (AID 1963578). In a few lines:
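Cells carrying a p53 response element–beta-lactamase reporter were plated and rested 5 h, then dosed with compound in DMSO plus rat liver microsomes and NADPH, each at 0.5 mg/mL final. After 16 h at 37 C, LiveBLAzer substrate was added for 2 h.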

A short description of experiment [19]: p53 small molecule agonists, cell-based qHTS assay: qHTS cell viability counter screen (AID 1963581). Further: nearly all actives have a fitted effect of over 45% in size. The essentials:
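Viability was counter-screened in parallel with the p53 agonist reporter by measuring intracellular ATP luminescence in the same HCT-116 p53RE-bla wells after 16 h compound treatment at 37 C.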

Experiment [20] addresses KiSS-1 receptor (Homo sapiens) (UniProt Q969F8). Briefly: Human kisspeptin (KISS1R) small molecule agonists, calcium flux assay in KISS1R-HEK293 cells (AID 1920064; active means well fitted curve in the direction sought with a large enough effect in the repeat runs; an effect the other way counts as inactive or inconclusive). In a few lines:
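Agonist activity is monitored as intracellular calcium rise in engineered HEK293 cells carrying human KISS1R. Cells are dye-loaded for 1 h at 37 C before compound addition, and fluorescence is recorded for 3 min.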

Gonadotropin-releasing hormone receptor (Homo sapiens), sequence (P30968 whole entry, looked up): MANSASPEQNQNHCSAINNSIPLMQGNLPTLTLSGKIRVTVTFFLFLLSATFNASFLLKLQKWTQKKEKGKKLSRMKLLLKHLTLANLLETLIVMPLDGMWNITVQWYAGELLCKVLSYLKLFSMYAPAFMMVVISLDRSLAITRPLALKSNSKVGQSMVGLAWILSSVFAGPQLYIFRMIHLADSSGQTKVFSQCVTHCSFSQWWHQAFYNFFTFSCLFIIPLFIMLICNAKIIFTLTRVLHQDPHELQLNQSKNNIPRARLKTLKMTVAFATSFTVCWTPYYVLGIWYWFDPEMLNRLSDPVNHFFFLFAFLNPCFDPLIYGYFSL
KiSS-1 receptor (Homo sapiens), sequence (Q969F8 whole entry, looked up): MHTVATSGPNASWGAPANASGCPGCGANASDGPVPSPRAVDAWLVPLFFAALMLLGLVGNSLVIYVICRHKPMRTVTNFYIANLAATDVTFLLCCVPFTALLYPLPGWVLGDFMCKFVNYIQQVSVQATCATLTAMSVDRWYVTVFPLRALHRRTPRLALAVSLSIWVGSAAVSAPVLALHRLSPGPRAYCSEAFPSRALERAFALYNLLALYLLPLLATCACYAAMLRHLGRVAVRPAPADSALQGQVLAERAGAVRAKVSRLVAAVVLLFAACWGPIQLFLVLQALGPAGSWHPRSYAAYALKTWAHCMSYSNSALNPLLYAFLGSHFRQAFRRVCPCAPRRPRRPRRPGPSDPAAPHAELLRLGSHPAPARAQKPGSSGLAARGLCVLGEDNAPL
D(2) dopamine receptor (Homo sapiens), sequence (P14416 whole entry, looked up): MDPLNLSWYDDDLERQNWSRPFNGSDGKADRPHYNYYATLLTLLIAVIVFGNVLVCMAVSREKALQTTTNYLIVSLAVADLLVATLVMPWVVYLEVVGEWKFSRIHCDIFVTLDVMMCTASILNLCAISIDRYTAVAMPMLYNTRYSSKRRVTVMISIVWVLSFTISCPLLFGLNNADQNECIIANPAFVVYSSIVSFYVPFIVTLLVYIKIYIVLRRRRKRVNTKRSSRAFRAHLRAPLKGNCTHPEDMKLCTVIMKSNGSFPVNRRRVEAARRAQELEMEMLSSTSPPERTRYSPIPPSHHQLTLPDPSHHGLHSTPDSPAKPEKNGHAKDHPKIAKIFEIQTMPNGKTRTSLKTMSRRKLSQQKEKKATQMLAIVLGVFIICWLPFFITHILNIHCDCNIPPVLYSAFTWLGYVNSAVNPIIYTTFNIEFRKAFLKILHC
Muscarinic acetylcholine receptor M1 (Homo sapiens), sequence (P11229 whole entry, looked up): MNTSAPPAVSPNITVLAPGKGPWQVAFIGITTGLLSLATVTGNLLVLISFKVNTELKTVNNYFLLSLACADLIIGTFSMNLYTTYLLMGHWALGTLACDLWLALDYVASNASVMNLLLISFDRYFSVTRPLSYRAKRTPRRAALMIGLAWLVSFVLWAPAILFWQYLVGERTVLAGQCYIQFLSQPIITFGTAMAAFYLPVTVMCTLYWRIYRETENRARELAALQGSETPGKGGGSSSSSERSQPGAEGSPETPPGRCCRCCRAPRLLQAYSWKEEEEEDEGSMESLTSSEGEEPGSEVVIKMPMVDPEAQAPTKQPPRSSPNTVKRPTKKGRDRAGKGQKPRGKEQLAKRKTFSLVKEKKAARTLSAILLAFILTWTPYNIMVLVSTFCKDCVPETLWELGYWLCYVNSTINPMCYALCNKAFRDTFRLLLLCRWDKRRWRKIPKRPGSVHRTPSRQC

For the compound `CCC(CC)Nc1ccc(C)c(C)c1`, the Potency result in experiment [1], in experiment [2], in experiment [3], in experiment [4], in experiment [5] and in experiment [6] was “inactive” in each case. The Potency entry in [7], in experiment [8] and in [9] was “inactive” each time.

Turning to `CCCCOC(=O)CO`, the Potency entry in experiment [1], in experiment [2], in experiment [3], in experiment [10], in [11] and in experiment [12] was “inactive” each time. Also, the Potency result in [13], in experiment [4], in experiment [14], in experiment [5], in experiment [15] and in [6] was “inactive” each time. The Potency result in experiment [7], in experiment [8], in [16], in experiment [9] and in experiment [17] was “inactive” throughout.

On to `CC[C@H](C)COC(=O)/C=C/c1ccc(N=Cc2ccc(OC)cc2)cc1`, for which the Potency result in experiment [1], in [2], in [3], in experiment [10], in [18] and in experiment [19] was “inactive” throughout. The Potency entry in [4], in experiment [5], in experiment [15], in [7] and in experiment [16] was “inactive” throughout.

Consider `CCCCC(CC)CNC(=O)CC(C)OC(=O)CCC(=O)O` (centres undefined), for which the Potency result in experiment [1], in experiment [2], in experiment [3], in [10], in experiment [18] and in experiment [11] was “inactive” each time. The Potency result in [12], in [13], in [4], in experiment [14], in experiment [5] and in experiment [15] was “inactive” throughout. Moreover, the Potency entry in experiment [6], in experiment [7], in experiment [8] and in experiment [17] was “inactive” in each case.

As for `O=C(/C=C/c1ccccc1)OCCc1ccccc1`, the Potency result in [1], in [2], in experiment [3], in [10], in experiment [18] and in experiment [11] was “inactive” in each case. Further, the Potency result in [19], in experiment [4], in experiment [14], in [5], in experiment [15] and in experiment [6] was “inactive” in each case. Further, the Potency entry in experiment [7], in [8] and in [9] was “inactive” in each case.

As to `CCCCC(CC)COC(=O)c1ccccc1C(=O)O` (centres undefined), the Potency entry in experiment [1], in experiment [2], in experiment [3], in experiment [11], in [12] and in experiment [14] was “inactive” throughout. Moreover, the Potency entry in experiment [15] was “inactive”.

Take `O=C1C=CC(=O)N1`: the results for the Potency in [1], in [11] and in [12] were 28 µM (active), 21 µM (active) and 29.6 µM (active), respectively. Besides, the Potency entry in [2], in experiment [3], in experiment [18], in experiment [14], in experiment [5] and in experiment [15] was “inactive” each time. The Potency result in experiment [9] was “inactive”.

For the compound `CC(=O)Nc1ccc(/C=N/NC(N)=S)cc1`, the Potency result in [1], in [2], in experiment [3], in experiment [10], in [18] and in [12] was “inactive” in each case. The Potency result in experiment [19], in experiment [13], in [4], in experiment [14], in experiment [5] and in [15] was “inactive” in each case. Moreover, the Potency entry in experiment [7], in experiment [8], in experiment [9] and in experiment [17] was “inactive” throughout.

With `Sc1nc(S)nc(S)n1`, the Potency result in [1], in [20], in experiment [3], in experiment [10], in [18] and in experiment [11] was “inactive” throughout. In addition, the Potency entry in [12], in experiment [19], in [13], in experiment [4], in experiment [14] and in experiment [5] was “inactive” in each case. Moreover, the Potency result in experiment [6], in experiment [8], in experiment [16], in [9] and in experiment [17] was “inactive” in each case.

With `O=c1[nH]c(=O)n([C@H]2C[C@H](O)[C@@H](CO)O2)cc1C(F)(F)F`, the Potency entry in experiment [1], in [20], in experiment [11], in [12], in [19] and in experiment [4] was “inactive” in each case. Further, the Potency result in experiment [14], in experiment [5], in experiment [15], in experiment [7], in [8] and in experiment [16] was “inactive” each time. Moreover, the Potency entry in experiment [9] and in experiment [17] was “inactive” throughout.

In the case of `O=C(NOCC1CC1)c1ccc(F)c(F)c1Nc1ccc(I)cc1Cl`, the figures for the Potency in experiment [1] and in experiment [13] were 29.8 µM (active) and 19.9 µM (active), respectively. In addition, the Potency result in experiment [20], in experiment [3], in experiment [10], in [18], in experiment [11] and in experiment [12] was “inactive” throughout. The Potency entry in [19], in experiment [14], in experiment [5], in experiment [15], in experiment [8] and in [9] was “inactive” throughout. Besides, the Potency result in [17] is “inactive”.

For the compound `C[C@@H](O)C(=O)O`, the Potency entry in experiment [1], in experiment [20], in experiment [3], in [18], in [11] and in experiment [12] was “inactive” each time. In addition, the Potency result in experiment [19], in experiment [13], in [6] and in experiment [7] was “inactive” each time.

Turning to `CCC(Cl)CCC(Cl)C(Cl)CC(Cl)C(Cl)C(Cl)CCl` (centres undefined), the Potency result in experiment [1], in [20], in experiment [3], in [10], in experiment [18] and in [11] was “inactive” each time. Besides, the Potency entry in [19], in [13], in experiment [4], in [14], in [5] and in [15] was “inactive” throughout. Further, the Potency result in experiment [6], in experiment [7], in experiment [8], in experiment [9] and in [17] was “inactive” in each case.
